Assay outcomes as filed in PubChem BioAssay.
In the library only some 11% were active in any assay of this set; here they are far more common.
PNC assembly inh = perinucleolar compartment assembly inhibition; activity change (PNC), negative = inhibition, % at 10 µM; AID 2417; 3.1% of 140,000 active; PC3M PTB-GFP, PNC prevalence imaging, 16 h; active compounds read low;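 active = readout at or below -70, meaning at least 70% loss of cells showing the perinucleolar compartment, a nuclear body marking cancer cells; inconclusive = readout between -30 and a set limit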;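 also: plate controls were DMSO wells for no effect and camptothecin positive control wells for full effect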
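Compounds are pinned in duplicate onto adhered PC3M cells stably expressing GFP-tagged PTB and incubated 16 h at 37 C. Cells are then fixed, nuclei stained with Hoechst, and PNC-positive cells counted.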
HPGD block = blocks human HPGD enzyme activity. P15428. purified HPGD, NADH fluorescence kinetic, PGE2 substrate. Potency, µM, for the others: top-dose activity change, negative = inhibition, most hits filed as inhibitors. 4.3% of 150,000 active. AID 894; also: potency is read from the fitted curve at half-maximal effect
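NADH formation kinetics: reaction with 30 uM PGE2 and 1 mM NAD+ (final), 20 nM enzyme, Tris-HCl pH 8 with Tween 20, after 15 min compound preincubation at room temperature. Fluorescence change, last versus first of five reads.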
ALDH1A1 inh = inhibitors of human aldehyde dehydrogenase 1A1; P00352; Purified ALDH1A1, NADH fluorescence, propionaldehyde substrate; Potency, µM (series often up to 75.3 µM), for the others: at the highest dose activity, negative = inhibition, most hits filed as inhibitors; 7.3% of 220,000 active;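 also: potency is read from the fitted curve at half-maximal effect; plate controls were no enzyme wells and a reference inhibitor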
Target sequence (P00352 whole entry, looked up): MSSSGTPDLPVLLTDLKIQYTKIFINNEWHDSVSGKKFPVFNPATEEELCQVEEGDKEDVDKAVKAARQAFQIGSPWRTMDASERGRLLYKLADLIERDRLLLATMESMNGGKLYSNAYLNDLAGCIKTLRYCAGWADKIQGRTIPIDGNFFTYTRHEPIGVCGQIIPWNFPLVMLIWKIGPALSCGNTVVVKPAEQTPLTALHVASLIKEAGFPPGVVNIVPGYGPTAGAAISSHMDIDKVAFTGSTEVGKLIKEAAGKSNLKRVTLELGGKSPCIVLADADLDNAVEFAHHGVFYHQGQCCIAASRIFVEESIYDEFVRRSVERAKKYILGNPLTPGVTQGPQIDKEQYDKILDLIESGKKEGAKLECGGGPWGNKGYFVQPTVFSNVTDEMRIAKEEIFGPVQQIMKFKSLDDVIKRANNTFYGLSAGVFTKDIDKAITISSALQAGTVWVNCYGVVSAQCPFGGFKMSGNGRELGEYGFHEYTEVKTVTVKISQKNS
An asterisk follows results filed as active; ? = inconclusive; nt = not tested or not shown; [ ] = dose if it differs, or a comment. Unless noted, calls follow the shape of the dose curve; as a rule, active = well fitted inhibition curve with a large enough effect (not every such curve was filed as active); inconclusive = small, poorly fitted or top-dose-only effect, or another doubt; inactive = no such curve, though single readings can be large or run the other way. Unless noted, % is scaled to controls: 0 for no effect and ±100 for the full control effect.

SMILES	PNC assembly inh	HPGD block	ALDH1A1 inh
O=c1cc(CSc2ccc(Cl)cc2)nc(-c2ccncc2)[nH]1	nt	nt	3%
CC(C)NC(=O)[C@H]1C[C@@H]1[C@H](NC(=O)OCc1ccccc1)c1ccccc1	nt	-9%	-1%
O=C(CCS(=O)(=O)c1ccccc1)NCCS(=O)(=O)c1ccccc1	nt	nt	-9%
COc1ccc(Sc2nnc(Cc3ccccc3)c3ccccc23)cc1	-10	-14%	?
CC(C)(C)C(=O)CN1CCN(S(=O)(=O)c2ccc(F)cc2)CC1	?	-2%	-9%
Cc1c(C2C(C#N)=C(N)N(c3ccccc3C#N)C3=C2C(=O)CCC3)cnn1C (stereo not drawn)	9	-14%	3%
CCOC(=O)C1=C(C)NC(=S)NC1c1ccc(OC(=O)c2ccco2)cc1 (stereo not drawn)	37	-10%	2.2µM*
COc1ccc(CSC(=N)N)cc1[N+](=O)[O-]	?	-1%	28µM*
COc1ccc(NC(=O)N2CCC3(CC2)CCN(S(=O)(=O)c2ccccc2)CC3)cc1	nt	-2%	2%
CCO[C@@H]1OC(C(=O)N2CCOCC2)=C[C@H](c2coc3ccccc3c2=O)[C@H]1CCCO	nt	nt	5%
CCOc1ccccc1NC(=O)N1CCCC(c2nc3c(nnn3Cc3ccc(C)cc3)c(=O)[nH]2)C1 (stereo not drawn)	3	-19%	?
Cc1ccc(CNC(=O)CCS(=O)(=O)c2cccc3nonc23)cc1	28	4%	40µM*
COc1c(C2=CC(=O)N(C)C2=O)c2c(n1C)C(=O)c1ccccc1C2=O	nt	-6%	0%
COc1ccc(-n2nnnc2SCC(=O)N2CCCC2)cc1OC	38	-12%	3%
O=S(=O)(c1ccccc1)N1CCC2(CCCN(Cc3cc(C(F)(F)F)cc(C(F)(F)F)c3)C2)CC1	nt	-14%	?
COc1cc(-c2nc(C)c(C(C)=O)n2O)ccc1OCC(=O)Nc1ccc(Cl)cc1	nt	nt	-4%
Cc1ccc(C(=O)NNC(=O)CSc2nnc(-c3ccncc3)n2C)cc1	-3	-1%	13%
O=C(Nc1ccc2c(c1)OCO2)c1ccc(NC2CC2)c([N+](=O)[O-])c1	-24	-15%	-4%
O=c1[nH]c(=O)c2cc([N+](=O)[O-])cc([N+](=O)[O-])c2[nH]1	nt	nt	7%
Cc1ccc([N+](=O)[O-])cc1NC(=O)c1ccc(C(C)(C)C)cc1	?	16µM*	-9%
COc1ccc(C2NC(=O)NC(C)=C2C(C)=O)cc1 (stereo not drawn)	12	-13%	?
C/C(Cn1cnc([N+](=O)[O-])n1)=N\NC(=O)c1ccccc1O	nt	nt	13%
N#Cc1c(NC(=O)c2cc(C3CC3)on2)sc2c1CCC2	12	-28%	?
Oc1cccc(C=NCc2ccccc2)c1O	-7	16µM*	8.9µM*
CC(=O)Nc1cccc(OCC(=O)Nc2sccc2C(N)=O)c1	nt	nt	-15%
SMILES	PNC assembly inh	HPGD block	ALDH1A1 inh
CCOC(=O)C1(CCc2ccccc2)CCN(C(=O)c2cccc(C)n2)CC1	nt	nt	-17%
N#C/C(=N\Nc1cccc([N+](=O)[O-])c1)C(=O)c1ccc(Br)cc1	nt	nt	22µM*
C/C(=C\C1CCCCC1)C(NC(=O)c1ccc(C(F)(F)F)cc1)c1ccc(-c2ccccc2)cc1 (stereo not drawn)	nt	-14%	-5%
CCCOC(=O)CSC1=C(C#N)C(c2ccccc2Cl)CC(=O)N1 (stereo not drawn)	2	-4%	?
N#Cc1ccc(Oc2ccc(/C=N/O)cn2)cc1	-1	-21%	1%
CC1(C)CC(=O)C2=C(C1)OC(c1ccncc1)C(C#N)=C2N (stereo not drawn)	11	1%	?
Cc1ccccc1-c1nc(CSc2nc3c(c(=O)[nH]2)CCC3)c(C)o1	73	4.5µM*	9%
Cc1nc([N+](=O)[O-])c(C(=O)OCc2ccccc2C#N)n1C	nt	nt	4%
COC(=O)C1CCN(c2ccc([N+](=O)[O-])cc2[N+](=O)[O-])CC1	nt	nt	2%
O=C(c1cccc(F)c1)N1CCC2(CCCN(c3cccc(-c4ccccc4)c3)C2)CC1	nt	-14%	11µM*
O=C(O)CCc1n[nH]c(=S)[nH]c1=O	-8	-9%	?
Cc1nc(N2CCN(C(=O)COc3ccccc3)CC2)c2c(C)c(C)sc2n1	-22	?	11µM*
O=C(CN1CCN(C2CCCCC2)CC1)NCCC1=CCCCC1	-1	-5%	-11%
CC1CN(c2snnc2C=C2C(=O)OC(C)(C)OC2=O)CC(C)O1 (stereo not drawn)	nt	nt	20µM*
NC(=O)c1ccc(N=Cc2ccc([N+](=O)[O-])s2)cc1	?	-5%	20µM*
COc1cccc(S(=O)(=O)Nc2cccc(C(=O)N3CCOCC3)c2)c1	6	-1%	14µM*
CCc1cc(=O)oc2cc(C)c(CN3CCCC3)c(O)c12	-5	nt	?
COCCn1c(C)cc(C(=O)COC(=O)c2ccc3c(c2)NC(=O)CS3)c1C	-16	-24%	-2%
Cc1cc(=O)[nH]c2ccc(Cl)cc12	-29	-18%	10%
CCCCCC(=O)N(O)C1CC(=O)N(c2ccccc2)C1=O (stereo not drawn)	36	16µM*	0.79µM*
N#Cc1cc(Oc2cccnc2)c(Oc2cccnc2)cc1C#N	-111*	-5%	17%
CSc1ccccc1N=CC1=C(O)CC(C)(C)CC1=O	-100*	-30%	2µM*
CN(C(=O)c1ccco1)c1nc2c(s1)CCCC2	53	-12%	-5%
Cc1ccsc1/C=N/n1c(C2CCCCC2)n[nH]c1=S	0	13µM*	?
O=S(=O)(Nc1nc2ccccc2nc1Nc1ccc2c(c1)OCCO2)c1cccs1	-5	-15%	4%
SMILES	PNC assembly inh	HPGD block	ALDH1A1 inh
Cn1ncc2c(NNC(=O)c3ccccc3Cl)ncnc21	14	-10%	6%
Cc1ccc2cccnc2c1	nt	-2%	?
CNc1nc(-c2ccccc2)[n+](-c2ccc(C)cc2)s1	39	nt	2.5µM*
CC(C)(C)c1ccc(NC(=O)Cn2cnc3cc([N+](=O)[O-])ccc3c2=O)cc1	nt	nt	6%
Cc1c(Cl)cccc1NS(=O)(=O)c1ccc2c(c1)C1C=CCC1C(c1ccc(C(=O)O)cc1)N2 (stereo not drawn)	nt	nt	13µM*
CNC(=O)[C@H]1O[C@@H](n2cnc3c(N)ncnc32)[C@H](O)[C@H]1O	nt	-25%	-4%
Cc1c(Br)c([N+](=O)[O-])nn1CC(=O)c1ccccc1	nt	nt	5%
CC/C(=N\NC(=O)CSc1ncccn1)c1ccc2c(c1)OCCO2	31	-14%	?
O=C(CN(Cc1ccccc1Cl)C(=O)c1ccc(CN2CCOCC2)o1)NCc1ccccc1	?	-11%	13µM*
O=C(N/N=C\c1ccccn1)C1COc2cc3ccccc3cc2O1 (stereo not drawn)	?	14µM*	?
Cc1ccccc1NC1=CC(=O)CC(C)(C)C1	5	-26%	-1%
CN=C1S/C(=C\c2ccc(N3CCOCC3)cc2C)C(=O)N1C	-29	-16%	8%
O=c1c2ccccc2c(-c2ccc(Cl)cc2)nn1-c1ccccc1	53	-8%	-9%
